# Measured values published in article PMC7862700, “An all-to-all approach to the identification of sequence-specific readers for epigenetic DNA modifications on cytosine”.
# What was measured:
# Test in all cases: DAPPL (digital affinity profiling via proximity ligation, sequencing); 10 mM Tris-HCl pH 7.5, 50 mM NaCl, 1 mM DTT, 4% glycerol, room temperature, 30 min; GST-TFs on glutathione beads, 16-mer random dsDNA library, 0.1% formaldehyde crosslink after washing; high values mean tight binding
# Details in all cases: protein: recombinant; tags: N-terminal GST; dsDNA, one strand shown
# FLI1 = molecular target: T1, FLI1 (Homo sapiens, UniProt Q01543 1-452)
# T1 sequence: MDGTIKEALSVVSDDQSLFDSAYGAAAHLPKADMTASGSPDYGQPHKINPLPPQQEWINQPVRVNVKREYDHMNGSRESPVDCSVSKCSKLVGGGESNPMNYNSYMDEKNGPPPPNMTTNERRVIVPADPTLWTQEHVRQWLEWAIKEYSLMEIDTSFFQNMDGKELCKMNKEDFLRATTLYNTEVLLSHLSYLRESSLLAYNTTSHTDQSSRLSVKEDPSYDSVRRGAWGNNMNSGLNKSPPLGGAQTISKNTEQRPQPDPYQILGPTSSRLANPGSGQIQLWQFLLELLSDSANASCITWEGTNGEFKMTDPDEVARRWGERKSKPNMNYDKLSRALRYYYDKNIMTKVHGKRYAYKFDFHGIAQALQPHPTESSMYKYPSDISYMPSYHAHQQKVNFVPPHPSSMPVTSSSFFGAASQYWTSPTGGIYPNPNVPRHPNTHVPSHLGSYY
# Outline: (§1)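 Binding signal is defined as a hexamer's read frequency for one factor over its frequency for the tag-only sample. To obtain reads, GST-fused human transcription factors were expressed in yeast, captured on glutathione beads, barcoded with DNA and pooled with that sample. Pools met 200 nmole of a 16-mer random double-stranded DNA library in Tris/NaCl/DTT/glycerol buffer for 30 min at room temperature before washing, 0.1% formaldehyde crosslinking, proximity ligation (BsaI/T4 ligase, 1 h, 37 °C), PCR and Illumina NextSeq500 sequencing.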
# ELK1 = molecular target: T2, ELK1 (Homo sapiens, UniProt P19419 1-428)
# T2 sequence: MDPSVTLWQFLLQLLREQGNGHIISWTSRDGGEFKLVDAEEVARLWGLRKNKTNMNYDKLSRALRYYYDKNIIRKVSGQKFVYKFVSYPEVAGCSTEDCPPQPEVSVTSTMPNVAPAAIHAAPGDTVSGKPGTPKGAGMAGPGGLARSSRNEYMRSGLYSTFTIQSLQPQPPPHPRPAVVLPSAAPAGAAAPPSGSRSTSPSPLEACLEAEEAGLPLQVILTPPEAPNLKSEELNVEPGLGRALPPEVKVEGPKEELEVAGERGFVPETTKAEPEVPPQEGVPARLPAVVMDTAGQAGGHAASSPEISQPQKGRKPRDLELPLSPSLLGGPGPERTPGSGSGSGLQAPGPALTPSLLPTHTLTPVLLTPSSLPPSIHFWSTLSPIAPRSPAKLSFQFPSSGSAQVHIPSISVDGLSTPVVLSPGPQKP
# Outline: as §1
# GABPA = molecular target: T3, GABPA (Homo sapiens, UniProt Q06546 1-454)
# T3 sequence: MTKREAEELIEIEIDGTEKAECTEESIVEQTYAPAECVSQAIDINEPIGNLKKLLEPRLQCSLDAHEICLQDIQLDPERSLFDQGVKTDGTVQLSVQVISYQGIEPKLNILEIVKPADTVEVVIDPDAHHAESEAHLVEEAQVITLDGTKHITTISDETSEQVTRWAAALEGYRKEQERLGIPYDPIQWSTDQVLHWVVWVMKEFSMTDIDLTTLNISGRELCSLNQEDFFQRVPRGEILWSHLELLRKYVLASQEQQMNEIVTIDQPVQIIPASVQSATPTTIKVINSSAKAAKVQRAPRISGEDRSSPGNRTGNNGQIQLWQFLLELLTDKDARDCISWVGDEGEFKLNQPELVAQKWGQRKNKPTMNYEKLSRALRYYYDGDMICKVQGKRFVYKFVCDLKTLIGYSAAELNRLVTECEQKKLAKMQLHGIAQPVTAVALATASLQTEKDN
# Outline: as §1
# ERG = molecular target: T4, ERG (Homo sapiens, UniProt P11308 1-479)
# T4 sequence: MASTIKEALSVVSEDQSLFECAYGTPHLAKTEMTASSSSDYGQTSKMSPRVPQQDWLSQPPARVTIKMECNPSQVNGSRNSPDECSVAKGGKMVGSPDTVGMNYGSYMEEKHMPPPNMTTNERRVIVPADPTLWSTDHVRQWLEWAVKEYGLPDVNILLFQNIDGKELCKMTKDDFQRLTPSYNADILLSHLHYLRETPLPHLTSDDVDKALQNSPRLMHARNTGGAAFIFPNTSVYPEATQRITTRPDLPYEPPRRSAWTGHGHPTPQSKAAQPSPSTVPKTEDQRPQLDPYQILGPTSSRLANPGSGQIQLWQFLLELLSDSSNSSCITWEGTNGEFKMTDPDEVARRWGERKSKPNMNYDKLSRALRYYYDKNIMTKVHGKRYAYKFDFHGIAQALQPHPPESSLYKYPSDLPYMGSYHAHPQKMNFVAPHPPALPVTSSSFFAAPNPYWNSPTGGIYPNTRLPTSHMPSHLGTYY
# Outline: as §1
# ELF1 = ELF1 (Homo sapiens, UniProt P32519 1-619)
# ELF1, sequence (P32519 whole entry): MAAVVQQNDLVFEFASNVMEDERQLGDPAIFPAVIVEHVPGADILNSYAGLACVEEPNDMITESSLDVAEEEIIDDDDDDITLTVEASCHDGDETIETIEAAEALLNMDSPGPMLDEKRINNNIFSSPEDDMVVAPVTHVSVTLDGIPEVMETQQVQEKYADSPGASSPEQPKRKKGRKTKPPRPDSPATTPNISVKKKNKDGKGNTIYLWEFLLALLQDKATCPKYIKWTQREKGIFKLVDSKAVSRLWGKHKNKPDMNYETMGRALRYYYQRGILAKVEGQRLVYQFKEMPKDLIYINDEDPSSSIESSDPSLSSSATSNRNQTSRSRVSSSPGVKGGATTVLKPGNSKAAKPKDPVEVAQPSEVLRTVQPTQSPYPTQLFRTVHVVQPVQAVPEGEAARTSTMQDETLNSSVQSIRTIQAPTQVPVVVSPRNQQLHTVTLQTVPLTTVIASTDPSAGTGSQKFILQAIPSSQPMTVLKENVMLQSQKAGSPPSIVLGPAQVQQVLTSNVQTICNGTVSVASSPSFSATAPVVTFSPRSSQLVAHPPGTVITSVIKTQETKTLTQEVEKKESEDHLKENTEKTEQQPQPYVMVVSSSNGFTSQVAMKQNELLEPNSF
# Outline: as §1
# EHF = molecular target: T5, EHF (Homo sapiens, UniProt Q9NZC4 1-300)
# T5 sequence: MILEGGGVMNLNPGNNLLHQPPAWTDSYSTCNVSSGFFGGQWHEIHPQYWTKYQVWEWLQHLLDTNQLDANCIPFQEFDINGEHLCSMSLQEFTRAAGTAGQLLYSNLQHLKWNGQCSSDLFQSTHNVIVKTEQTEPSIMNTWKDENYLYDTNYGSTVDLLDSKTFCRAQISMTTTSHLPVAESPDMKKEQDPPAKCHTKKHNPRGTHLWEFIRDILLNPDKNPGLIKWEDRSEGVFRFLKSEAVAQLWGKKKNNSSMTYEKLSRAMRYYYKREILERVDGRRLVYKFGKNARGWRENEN
# Outline: as §1
# SPI1 = SPI1 (Homo sapiens, UniProt P17947 1-270)
# Outline: as §1
# SPIB = SPIB (Homo sapiens, UniProt Q01892 1-262)
# SPIB, sequence (Q01892 whole entry): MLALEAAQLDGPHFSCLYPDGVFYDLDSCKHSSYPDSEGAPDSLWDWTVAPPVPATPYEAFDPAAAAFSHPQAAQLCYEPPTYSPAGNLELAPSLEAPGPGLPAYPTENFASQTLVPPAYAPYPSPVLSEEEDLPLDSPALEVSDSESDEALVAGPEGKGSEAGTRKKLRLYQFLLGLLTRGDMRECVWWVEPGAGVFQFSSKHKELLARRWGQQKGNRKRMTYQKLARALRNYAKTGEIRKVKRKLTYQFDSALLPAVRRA
# Outline: as §1
# ELK3 = molecular target: T6, ELK3 (Homo sapiens, UniProt P41970 1-407)
# T6 sequence: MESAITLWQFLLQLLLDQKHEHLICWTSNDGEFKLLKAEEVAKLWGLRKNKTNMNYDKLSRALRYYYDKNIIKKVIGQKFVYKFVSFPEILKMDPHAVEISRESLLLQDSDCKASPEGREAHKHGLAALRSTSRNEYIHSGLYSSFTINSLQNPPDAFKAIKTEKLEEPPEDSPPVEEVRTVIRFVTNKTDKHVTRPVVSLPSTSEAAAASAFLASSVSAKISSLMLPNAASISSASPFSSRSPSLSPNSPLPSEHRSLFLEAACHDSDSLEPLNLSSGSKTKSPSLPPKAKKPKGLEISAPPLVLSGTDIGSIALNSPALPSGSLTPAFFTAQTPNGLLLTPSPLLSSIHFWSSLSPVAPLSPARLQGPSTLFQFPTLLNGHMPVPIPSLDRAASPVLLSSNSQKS
# Outline: as §1
sequence,measurement,setting,value
CTTCCG,binding signal,FLI1,"7.32 fold enrichment (6-mer frequency, TF over GST control)"
same,binding signal,ELK1,"8.14 fold enrichment (6-mer frequency, TF over GST control)"
same,binding signal,GABPA,"6.76 fold enrichment (6-mer frequency, TF over GST control)"
same,binding signal,ERG,"8.96 fold enrichment (6-mer frequency, TF over GST control)"
same,binding signal,ELF1,"7.37 fold enrichment (6-mer frequency, TF over GST control)"
same,binding signal,EHF,"7.93 fold enrichment (6-mer frequency, TF over GST control)"
same,binding signal,SPI1,"9.8 fold enrichment (6-mer frequency, TF over GST control)"
same,binding signal,SPIB,"7.71 fold enrichment (6-mer frequency, TF over GST control)"
same,binding signal,ELK3,"9.13 fold enrichment (6-mer frequency, TF over GST control)"
